The results in this text go back to paper PMC12136788.

Numbering of substitutions follows the chain as printed. Whole data set: some 5,800 sequences, median “enrichment r” near 0.54, cut for the highest 2% near 16. Only a selection was taken, and the highest values are over-represented in it overall.

B1: ENSG00000070961:be:win_1201|CDS|ENSG00000070961|bound_else_gene|NA|bound_elsewhere_windowed (ssRNA)
RNA: GGGAGUUCUACAGUCCGACGAUCAAAAGACCAUGGCUUGCUGAGUGCACACCAAUUUAUAUACAAUACUUUGUGAAGUUCUUCAUUAUUGGAGUUACAGUUUUAGUGGUCGCAGUGCCAGAAGGUCUUCCACUUGCAGUCACGCAACAGAGGAUUGAGCAUCA
B2: chr5:150401636:150402250:-|three_prime_utr|ENSG00000019582|control|control|control (ssRNA)
RNA: GGGAGUUCUACAGUCCGACGAUCCUGCUGCCCAAUCUCCAUCUGUCAACAGGGGCGUGAGGUCCCAGGAAGUGGCCAAAAGCUAGACAGAUCCCCGUUCCUGACAUCACAGCAGCCUCCAACACAAGGCUCCAAGACCUAGGCCAACAGAGGAUUGAGCAUCA
B3: chr5:40972473:40972581:+|CDS|ENSG00000112936|unk|FALSE|unique (ssRNA)
RNA: GGGAGUUCUACAGUCCGACGAUCAAAACCUUUCUACACAGUUGGUGAGAAGGUGACUGUUUCCUGUUCAGGUGGCAUGUCCUUAGAAGGUCCUUCAGCAUUUCUCUGUGGCUCCAGCCUUAAGUGGAGUCCUGAGAUGAAGAACAACAGAGGAUUGAGCAUCA
B4: ENSG00000096070:stop:overlap|stop_codon|ENSG00000096070|stop_codon|NA|stop_codon (ssRNA)
RNA: GGGAGUUCUACAGUCCGACGAUCAGAAGGAUCCUGCACACAUCUUCGCAGAACCAGUCAACUUGAGUGAGGUUUUAUAUGUUUAGGUUCCAGAUUACCUGGAAUUCAUAUCCAAGCCAAUGGAUUUUUCUACUAUGAGGCGGACAACAGAGGAUUGAGCAUCA
B5: chr3:100749155:100750494:-|three_prime_utr|ENSG00000154175|control|control|control (ssRNA)
RNA: GGGAGUUCUACAGUCCGACGAUCUGCCGCAUUCAUUUAAAGCUAUUUUGUUUACUAUGUAUAAAAGUCUACAAUCUAAUUAAUAGCAAUACUAGAUGUUUAUUAUUAGAAAAGAUUGCUGAGAGUAUUUAUCAGGUUUUACAACAACAGAGGAUUGAGCAUCA
B6: chr16:3436009:3436110:-|3pUTR|ENSG00000167981|unk|total|mutant (ssRNA)
RNA: GGGAGUUCUACAGUCCGACGAUCAUUAAAAUGAAGGCUCUUGCUAAAGUUAUUUUAAUUUUGUUUACGCCGUUUCUGACUUUCCGAAGGAGGAGAAUUUAUUUAUAUUUUGCCAGUUCUGCAGACAUAUCCCGGAAAGUAAAUCAACAGAGGAUUGAGCAUCA
B7: chr1:16124349:16124452:-|3pUTR|ENSG00000142627|msi1|FALSE|unique (ssRNA)
RNA: GGGAGUUCUACAGUCCGACGAUCUUUGUUUUGUUGGACAUUUUUUUCGAAUCUUAAUUUAUUAUUUUUUUUAUAUUUAUUGUUAGAAAAUGACUUAUUUCUGCUCUGGAAUAAAGUUGCAGAUGAUUCAAACCGAUCUUGGCUCAACAGAGGAUUGAGCAUCA
B8: chr1:183143318:183143419:+|3pUTR|ENSG00000135862|msi1|total|mutant (ssRNA)
RNA: GGGAGUUCUACAGUCCGACGAUCACAUCCUGUGCCAAAGGUAUUGGUCAUUCCGAAUGUCGGCCGCCAUCCAUCAGUGCUUUCCGUUAUUAUGAGUGCCGGACACUGAGCCAUCCGUGGGUCAGGAUGCAAUUAUUUAUAAAACAACAGAGGAUUGAGCAUCA
B9: ENSG00000070961:be:win_4051|3pUTR|ENSG00000070961|bound_else_gene|NA|bound_elsewhere_windowed (ssRNA)
RNA: GGGAGUUCUACAGUCCGACGAUCAUUUCUGCUGUUGGCUGUUAAUAAUUUGGAUUAUUUAUGUUUAUAAAUGAUACAGAUCUGUUUACAAGGUUUGUAGAUACUUUUUUUGUUCCUGUUCAUAGAUGGGAAGCUUCCUUAUAACAACAGAGGAUUGAGCAUCA
B10: chr3:46835109:46836203:-|three_prime_utr|ENSG00000160808|control|control|control (ssRNA)
RNA: GGGAGUUCUACAGUCCGACGAUCUGAAGGCACAAGCUGUUCCAGUAUAAUAAAGAAAAUAAUUAAAUUAAGAAAAGUUAUACUAGAAAUAAGAUAUAGGUAUGAUUAUUAUUAAUCAUUAGUUUGUAGUAUUACUUUGUUCUACAACAGAGGAUUGAGCAUCA
B11: chr13:42886387:42888493:-|three_prime_utr|ENSG00000133106|control|control|control (ssRNA)
RNA: GGGAGUUCUACAGUCCGACGAUCCAUAUUUAAUCUCUACUGCCAGGGAAAUGCUACAUUAUUUUUCUAAUUGGAAGUAUAAUUAGAGUGAUGUUGGUAGGGUAGAAAAAGAGGGAGUCACUUGAUGCUUUCAGGUUAAUCAGACAACAGAGGAUUGAGCAUCA
B12: chr15:67202635:67202736:-|3pUTR|ENSG00000103591|msi1|total|mutant (ssRNA)
RNA: GGGAGUUCUACAGUCCGACGAUCUGCCAAAAUUGCCCUUAUCAUGUUGGCUGCCUGACUUGUUUACCGGGUCCCCUUAAUUUCCGUUUUCCGCCGGAGGUUAAGGAGAAAUCUUUUUUUUCCUCAGUAUAUUGUAAGAGAGUGCAACAGAGGAUUGAGCAUCA
B13: chr15:67202635:67202736:-|3pUTR|ENSG00000103591|msi1|FALSE|unique (ssRNA)
RNA: B12 RNA with C66U, C67A, C83U, C84A, C90U, C91A, C93U, C94A
B14: chr16:3436009:3436110:-|3pUTR|ENSG00000167981|unk|FALSE|unique (ssRNA)
RNA: B6 RNA with C69U, C70A, C83U, C84A, C131U, C132A
B15: chr6:1612588:1612689:+|3pUTR|ENSG00000054598|msi1|FALSE|unique (ssRNA)
RNA: GGGAGUUCUACAGUCCGACGAUCUUUAUUCAUGGACUUGUUUUAAAAUGUAAAUUGCAACAUAGUAAUUUAUUUUUAAUUUGUAGUUGGAUGUCGUGGACCAAACGCCAGAAAGUGUUCCCAAAACCUGACGUUAAAUUGCCUCAACAGAGGAUUGAGCAUCA
B16: chr1:183143318:183143419:+|3pUTR|ENSG00000135862|msi1|FALSE|unique (ssRNA)
RNA: B8 RNA with C52U, C53A, C63U, C64A, C83U, C84A, C98U, C99A

The assay deals with MSI1 full-length (mouse, UniProt Q61474 1-362). Nature of the assay: nsRBNS (natural sequence RNA bind-n-seq); RBNS binding buffer (assumed for nsRBNS): 25 mM Tris pH 7.5, 150 mM KCl, 3 mM MgCl2, 0.01% Triton X-100, 500 ug/ml BSA, 20 U/ml SUPERase-In, 4 C; UNK is unkempt and MSI1 is Musashi-1; names of the RNAs are library labels; protein concentration not given here; high values mean tight binding.
Chain of MSI1 full-length (Q61474 whole entry): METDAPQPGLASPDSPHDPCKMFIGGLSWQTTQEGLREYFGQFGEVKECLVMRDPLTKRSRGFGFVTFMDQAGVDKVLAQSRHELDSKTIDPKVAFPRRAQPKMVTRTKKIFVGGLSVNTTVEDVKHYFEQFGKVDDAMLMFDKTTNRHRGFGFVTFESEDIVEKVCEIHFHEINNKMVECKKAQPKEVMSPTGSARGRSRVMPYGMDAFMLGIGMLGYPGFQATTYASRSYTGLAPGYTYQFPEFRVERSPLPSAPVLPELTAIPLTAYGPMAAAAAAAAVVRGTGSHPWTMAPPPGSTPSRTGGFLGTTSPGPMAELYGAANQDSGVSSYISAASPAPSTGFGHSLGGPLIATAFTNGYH
In turn, B1 displayed a binding signal of 1.51 enrichment R.

Regarding B2, the binding signal was found to be 0.462 enrichment R.

B3: the binding signal worked out at 0.339 enrichment R.

For the molecule B4, the binding signal was determined as 0.383 enrichment R.

B5 had a binding signal of 4.63 enrichment R.

For the molecule B6, the binding signal is 0.68 enrichment R.

The molecule B7 had a binding signal of 4.58 enrichment R.

Regarding B8, the binding signal amounted to 0.319 enrichment R.

For the molecule B9, the binding signal was found to be 1.02 enrichment R.

B10 displayed a binding signal of 24.8 enrichment R.

Consider B11, for which the binding signal came to 0.46 enrichment R.

B12: the binding signal was found to be 0.438 enrichment R.

In turn, B13 registered a binding signal of 32.9 enrichment R.

In turn, B14 gave a binding signal of 19.1 enrichment R.

In turn, B15 showed a binding signal of 0.311 enrichment R.

For B16, the binding signal stood at 34.2 enrichment R.
